Data published in PubChem BioAssay (NCI).
Several values for one entry are separate records, joined by “and”; a condition that tells them apart may be missing. Equal values may be shown once. This is part of a sample that, as a whole, favours compounds with a hit. Of some 79,000 tested, about 15% had one in any assay. Unmarked numbers belong to inactive results. Activity calls are given as the source filed them. Cut-off read from the data, not from the text of the source: active = growth inhibition above about 70%; inactive = the rest.

Experiments:
[1] = NCI Yeast Anticancer Drug Screen. Data for the rad50 strain (AID 155);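 note: 0% = growth of vehicle-only cultures of the same strain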; conditions: S. cerevisiae rad50 strain growth inhibition, stronger effect = higher value
How it was run: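 Growth of the mutant yeast was measured after compound exposure and referenced to vehicle-treated cultures.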

[2] = NCI Yeast Anticancer Drug Screen. Data for the mec2-1 strain (AID 157); conditions: S. cerevisiae mec2-1 strain, stronger effect = higher value
How it was run: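 Strain: mec2-1 (DNA repair/cell cycle alteration). Compound exposure, then growth measured; inhibition expressed relative to vehicle.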

[3] = NCI Yeast Anticancer Drug Screen. Data for the sgs1 mgt1 strain (AID 161);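 note: 0% = growth of cultures given vehicle only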; conditions: S. cerevisiae sgs1 mgt1 strain, stronger effect = higher value
How it was run: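 Mutant yeast exposed to compound; growth scored against vehicle-only wells.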

[4] = NCI Yeast Anticancer Drug Screen. Data for the cln2 rad14 strain (AID 165);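 note: 0% = growth equal to vehicle treated cultures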; conditions: S. cerevisiae cln2 rad14 strain, stronger effect = higher value
How it was run: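 Compounds are applied to the cln2 rad14 yeast strain, and growth is then compared with that of vehicle-treated cultures to give inhibition.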

[5] = NCI Yeast Anticancer Drug Screen. Data for the bub3 strain (AID 167); conditions: S. cerevisiae bub3 mutant strain, stronger effect = higher value
How it was run: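 Whole-cell yeast assay. The mutant strain was incubated with compounds, and growth inhibition was determined by comparison with vehicle-treated cells.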

[6] = NCI Yeast Anticancer Drug Screen. Data for the mlh1 rad18 strain (AID 175); conditions: S. cerevisiae mlh1 rad18 strain growth inhibition, stronger effect = higher value
How it was run: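 Read-out is yeast growth inhibition, calculated against vehicle-only controls. The compound was applied to a strain engineered with DNA damage repair alterations.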

[7] = at 5.0 µM (retest, dose inferred, filed as 0.5)
[8] = at 50.0 µM (retest, dose inferred, filed as 5.0)

Structure (SMILES) | growth inhibition [1, 7] | growth inhibition [1, 8] | growth inhibition ([1]; at 50.0 µM) | growth inhibition [2, 7] | growth inhibition [2, 8] | growth inhibition ([2]; at 50.0 µM) | growth inhibition [3, 7] | growth inhibition [3, 8] | growth inhibition ([3]; at 50.0 µM) | growth inhibition [4, 7] | growth inhibition [4, 8] | growth inhibition ([4]; at 50.0 µM) | growth inhibition [5, 7] | growth inhibition [5, 8] | growth inhibition ([5]; at 50.0 µM) | growth inhibition [6, 7] | growth inhibition [6, 8] | growth inhibition ([6]; at 50.0 µM)
CC(=O)Oc1c(Br)cc(Br)cc1Br | 4% | -4% | 9.35% | -5% | -34% | 6.7% | 10% | 4% | 4.5% | 2% | -2% | 1.2% | 10% | 6% | 9.1% | 13% | 20% | 0.9%
CC[N+](C)(CC)CCCOC(=O)c1ccccc1Oc1ccc(C)cc1 | 1% | 0% | 75.5% (active) | -17% | -8% | 13.8% | -9% | -7% | 21.9% | -4% | -6% | -0.85% | 2% | 42% | 12.8% | 15% | 3% | 14.9%
c1ccc(-n2ncc3ccc4cccn4c32)cc1 | -4% | -2% | 63.9% | 3% | 9% | 38.1% | -15% | 40% | 55% | -13% | 25% | 13.1% | 17% | 16% | 91.3% (active) | 12% | 40% | 47.7%
CN1C=C(C#N)CCC1Sc1ccc(Cl)cc1 (stereo not given) | -7% | 38% | 58.1% | 5% | 65% | 58.6% | 3% | 54% | 92.6% (active) |  |  |  | -4% | 60% | 59.3% | 22% | 82% (active) | 86.9% (active)
COc1ccc2oc(-c3ccc(OC)c(OC)c3OC)cc(=O)c2c1 | -34% | -26% | 15.7% | -47% | -12% | 22% |  |  |  | -14% | 9% | -4.55% | -15% | 48% | 51.2% | -39% | -7% | 4.8%
CCOSc1ccccc1 | 3% | 50% | 34.3% | 5% | 63% | 32.7% | 3% | 74% (active) | 16.2% | 2% | 22% | 16.1% |  |  |  | 21% | 93% (active) | 56.7%
CN(C)c1cc[c]([Sn]([c]2ccc(N(C)C)cc2)([c]2ccc(N(C)C)cc2)[c]2ccc(N(C)C)cc2)cc1 | 0% | 0% | 72.5% (active) | 4% | 4% | 34.1% | -9% | -9% | 37% |  |  |  | -12% | -12% | 49.4% | -18% | -18% | 78.8% (active)
O=C(CSc1nnc(-c2ccc(N=Cc3ccc(Cl)cc3)cc2)o1)Nc1ccccc1Cl | 22% | 57% | 54.8% | -10% | 44% | -11.8% | 7% | 40% | 6.25% |  |  |  | -1% | 20% | -11.8% | 2% | 58% | 20.4%
Cc1cc(Cl)c(C(C)C)cc1O | 17% | 62% | 53.2% | -4% | 61% | 48.2% | 3% | 55% | 48.6% |  |  |  | 7% | 55% | 24.4% | 8% | 58% | 63.4%
[N-]=[N+]=NCC(O)c1ccc2c(c1)[nH]c1ccccc12 (stereo not given) | -11% | 30% | 47.9% | -7% | 30% | 29.6% |  |  |  | -8% | 23% | 81.8% (active) | -4% | 36% | 64% | 24% | 68% | 75.4% (active)
CC(=O)OCC(OC(C)=O)C(OC(C)=O)C(OC(C)=O)C(COC(C)=O)OC(C)=O (stereo not given) |  |  | -27.2% and -22.9% and -9.4% |  |  | 9.3% and -7.9% and -11.8% |  |  | 3.45% and 10.6% and -10.8% |  |  | -30.3% and -21.9% and -0.1% |  |  | 0.95% and -9.35% and 14.6% |  |  | -24.4% and 7.9% and 2.5%
